Reference: PubChem BioAssay (NCATS)
Inconclusive results are not listed. Calls of active or inactive are those of the source. The call rests on the fitted dose curve; in most records, active means well fitted curve in the direction sought with a large enough effect; inconclusive means small, poorly fitted or top-dose-only effect, or another doubt; inactive means no such curve, though single readings can be large; an effect the other way counts as inactive or inconclusive.

How the values were obtained:
[1] = Viability qHTS for spleen associated tyrosine kinase inhibitor (SYKi) drug resistant MV4-11 cells (AID 1963824); further: nearly all actives have a fitted effect of over 35% in size
In short: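 SYK inhibitor-resistant MV4-11 AML cells, 500 per well, added to predispensed compounds and incubated 72 hr at 37 C, 5% CO2. Viability measured by CellTiter-Glo luminescence after 10 min at room temperature.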

[2] = Quantitative highthroughput screen to assess conditional lethalithy of NOMO1 cells grown in RPMI1640 with dialyzed fetal bovine serum (RPMI+ds) (AID 1963877); further: nearly all actives have a fitted effect of over 30% in size;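 on Viability: series mostly up to about 46 µM; 100% = DMSO control wells and 0% = empty wells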
In short: (§1)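 Each medium arm—HPLM with 10% dialyzed FBS, or RPMI1640 with 5 mM glucose and 10% untreated or dialyzed FBS—was screened against an 11-point, 3-fold compound titration for 48 h at 37 °C, with CellTiter-Glo luminescence as endpoint.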

[3] = Quantitative highthroughput screen to assess conditional lethalithy of P12 Ichikawa cells grown in RPMI1640 with dialyzed fetal bovine serum (RPMI+ds) (AID 1963880); details: Potency: P12-Ichikawa viability; further: nearly all actives have a fitted effect of over 35% in size;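 on Viability: 100% = DMSO wells and 0% = empty wells on each plate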
In short: as §1

[4] = Quantitative highthroughput screen to assess conditional lethalithy of P12 Ichikawa cells grown in RPMI1640 with untreated serum (RPMI+s) (AID 1963881); details: Potency: viability; further: nearly all actives have a fitted effect of over 35% in size;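 on Viability: series mostly up to about 46 µM; 100% = DMSO wells and 0% = empty wells without cells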
In short: as §1

[5] = Cellular viability qHTS for adrenocortical cancer (ACC) cell line SW-13 (AID 1963989); details: SW-13 ACC cells viability, CellTiter-Glo, 48 h; activity (max response): active compounds read low; further: nearly all actives have a fitted effect of over 65% in size;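 on activity (max response): cells grown in serum-free medium with ITS supplement; on the % scale 0 is the no-effect control and ±100 the full control effect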
In short: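 Luminescent ATP read-out (CellTiter-Glo, 20 min at room temperature) measured metabolically competent SW-13 cells after 48 h compound treatment. Final concentrations spanned up to 46 uM; bortezomib served as positive control.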

[6] = Cellular viability qHTS for adrenocortical cancer (ACC) cell line NCI-H295R (AID 1963990); further: nearly all actives have a fitted effect of over 60% in size
In short: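 IC50 and maximal efficacy derive from four-parameter logistic modelling of titration curves, with reads scaled between DMSO-only wells (0%) and doxorubicin hydrochloride (100% inhibition). Compounds spanned up to 46 uM over 48 h.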

[7] = Quantitative highthroughput screen to assess conditional lethalithy of NOMO1 cells grown in Human Plasma-Like Medium with dialyzed fetal bovine serum (HPLM+ds) (AID 1963878); further: nearly all actives have a fitted effect of over 35% in size;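 on Viability: 100% = DMSO wells and 0% = empty wells on each plate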
In short: as §1

[8] = Quantitative highthroughput screen to assess conditional lethalithy of SEM cells grown in Human Plasma-Like Medium with dialyzed fetal bovine serum (HPLM+ds) (AID 1963882); further: nearly all actives have a fitted effect of over 35% in size; on Viability: series mostly up to about 46 µM
In short: as §1

[9] = Quantitative highthroughput screen to assess conditional lethalithy of SEM cells grown in RPMI1640 with unreated serum (RPMI+s) (AID 1963883); further: nearly all actives have a fitted effect of over 35% in size;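 on Viability: 100% = DMSO wells and 0% = empty wells without cells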
In short: as §1

[10] = Quantitative highthroughput screen to assess conditional lethalithy of SEM cells grown in RPMI1640 with dialyzed fetal bovine serum (RPMI+ds) (AID 1963884); further: nearly all actives have a fitted effect of over 35% in size;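 on Viability: series mostly up to about 46 µM; 100% = DMSO control wells and 0% = empty wells without cells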
In short: as §1

[11] = Quantitative highthroughput screen to assess conditional lethalithy of NOMO1 cells grown in RPMI1640 with untreated serum (RPMI+s) (AID 1963876); further: nearly all actives have a fitted effect of over 35% in size;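 on Viability: 100% = DMSO wells and 0% = empty wells without cells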
In short: as §1

[12] = Quantitative highthroughput screen to assess conditional lethalithy of P12 Ichikawa cells grown in Human Plasma-Like Medium with dialyzed fetal bovine serum (HPLM+ds) (AID 1963879); details: Potency: viability; further: nearly all actives have a fitted effect of over 35% in size; on Viability: series mostly up to about 46 µM
In short: as §1
Potency means the concentration at half of the fitted maximal effect.

OCCn1cc(-c2cnc3nnn(Cc4ccc5ncccc5c4)c3n2)cn1
active: Potency [1] 20900 nM
inactive: Potency [2] | Potency [3] | Potency [4] | activity (max response) [5] -4.78% | Potency [6]

CCS(=O)(=O)Nc1ccc2[nH]c(O)c(C(=Nc3ccc(CN4CCCCC4)cc3)c3ccccc3)c2c1
active: Potency [1] 33.2 nM | Potency [2] 833 nM | Potency [7] 4690 nM | Potency [8] 74.3 nM | Potency [9] 93.5 nM | Potency [10] 93.5 nM | Potency [5] 3550 nM | Potency [6] 1260 nM

CCN1CCN(Cc2ccc(-c3cc4c(N[C@H](C)c5ccccc5)ncnc4[nH]3)cc2)CC1
active: Potency [1] 1860 nM | Potency [7] 20900 nM | Potency [8] 16600 nM | Potency [9] 14800 nM | Potency [10] 18700 nM | Potency [5] 4470 nM | Potency [6] 31600 nM

O=C(NCc1ccncc1)C12C[C@H]3C[C@@H](C1)CC(c1ccc(Cl)cc1)(C3)C2
inactive: Potency [6]
active: Potency [1] 11800 nM | Potency [7] 18700 nM | Potency [3] 20900 nM | Potency [4] 20900 nM | Potency [8] 14800 nM | Potency [10] 13200 nM

CN(C)CCN(C)C(=O)c1ccc(NC(=O)Nc2ccc(-c3nc(N4CCOCC4)c4ccn(CC(F)(F)F)c4n3)cc2)cc1
active: Potency [1] 52.5 nM | Potency [11] 132 nM | Potency [5] 708 nM

CNc1nc(Nc2cnn([C@H]3CCN(C4COC4)C[C@@H]3F)c2Cl)ncc1C(F)(F)F
active: Potency [1] 1860 nM | Potency [11] 1660 nM | Potency [10] 2340 nM
inactive: activity (max response) [5] -2.31% | Potency [6]

O=C(O)c1ccc(Nc2ncc3c(n2)-c2ccc(Cl)cc2C(c2c(F)cccc2F)=NC3)cc1
active: Potency [1] 206 nM | Potency [2] 662 nM | Potency [7] 590 nM | Potency [12] 1180 nM | Potency [4] 935 nM
inactive: activity (max response) [5] -30%

Nc1nc(=O)n([C@H]2C[C@H](O)[C@@H](CO)O2)cc1F
active: Potency [1] 29.5 nM | Potency [2] 20.9 nM | Potency [3] 83.3 nM | Potency [4] 105 nM

Nc1nc2[nH]cc(CCc3ccc(C(=O)N[C@@H](CCC(=O)O)C(=O)O)cc3)c2c(=O)[nH]1
inactive: Potency [11]
active: Potency [1] 263 nM | Potency [6] 3160 nM

CC1(C)Cc2c(-c3ccccc3)c(-c3ccc(Cl)cc3)c(CC(=O)O)n2C1
inactive: Potency [7] | Potency [12] | Potency [3] | Potency [4] | Potency [8] | Potency [9] | Potency [10]
active: Potency [1] 9200 nM

O=C(NOC[C@H](O)CO)c1ccc(F)c(F)c1Nc1ccc(I)cc1F
active: Potency [1] 164 nM | Potency [2] 33.2 nM | Potency [7] 148 nM | Potency [12] 20900 nM | Potency [8] 7430 nM | Potency [9] 11800 nM
